ChEMBL document CHEMBL4513216, “Probing the Open Global Health Chemical Diversity Library for Multistage-Active Starting Points for Next-Generation Antimalarials” (ACS Infect Dis, 2020)
About 8,600 (12%) of roughly 69,000 compounds showed an effect of 50% or more. The entries come from a sample that favours strong results as a whole.

tested on: Plasmodium berghei; assay: Screen against P. berghei liver stage (PbLuc), transformed with Luciferase, at 10uM; format: functional, HepG2; conditions: tested at 10 uM

Row | Structure (SMILES) | INHIBITION [%]
1 | COc1cccc(Oc2nc(C)c(C(=O)O)s2)c1OC | 45.5
2 | Cc1[nH]ccc1C(=O)N1CCCC(c2ccc(C(=O)O)cc2)C1 (stereo not drawn) | 2.7
3 | CC(=O)N1CCC2(CCN(C(=O)c3ccc(F)c(C(F)(F)F)c3)CC2)C1 | 6.6
4 | c1cncc(N2CCC3(CCCN(c4ccncc4)C3)CC2)c1 | -29
5 | O=C(CN1C(=O)CCC1=O)NCc1nn(C2CCCC2)c2c1CCCC2 | 56.3
6 | Cc1cc(C)n(CC2CCCN2C(=O)c2ccnc(N(C)C)c2)n1 (stereo not drawn) | 3.73
7 | CC(C)OCCCNC(=O)CS(=O)(=O)Cc1cccc(Cl)c1 | -63.3
8 | CCOC(=O)c1ccc(S(=O)(=O)NCC(CC)N2CCCC2)cc1 (stereo not drawn) | -9.2
9 | CN1Cc2c(C(=O)Nc3cccnc3)ncn2-c2ccccc2S1(=O)=O | 45.1
10 | CCS(=O)(=O)Cc1nnnn1-c1ccccc1 | 61.1
11 | Cc1cc(=O)c(C(=O)N2CCN(C)c3ccccc3C2)c[nH]1 | 43.9
12 | COc1ccccc1CN1CCC(c2nccc(C)n2)C1 (stereo not drawn) | 38.3
13 | O=C(c1ccc(Cn2cnnn2)cc1)N1CC[C@H](CO)[C@H](O)C1 | 22.5
14 | COCCOc1ccc(CNCC2CNc3cc(C)nn3C2)cn1 (stereo not drawn) | 25.995
15 | O=C(c1ccc(-n2cccn2)nc1)N1CCC(c2ccc(O)cc2)CC1 | 50.1
16 | COCc1n[nH]/c(=N\C(=O)c2c3c(nc4onc(C)c24)CCC3)s1 | 10.7
17 | O=C1CCCN1CCN1CC[C@@]2(O)CCN(c3ncccn3)C[C@H]2C1 | 51.2
18 | CNc1ccnc(NCCC(=O)Nc2ccccc2C)n1 | 28.4
19 | CC(=O)N1CC(=O)N(c2cnn(C)c2)CC12CCN(Cc1cccs1)C2 (stereo not drawn) | 6.27
20 | Cc1cc(NC(=O)CN2CCCC(Cn3nc(C)nc3C)C2)n(C)n1 (stereo not drawn) | -22.15
21 | CC(NC(N)=O)C(=O)N(C)CCCc1cc(-c2ccccc2)no1 (stereo not drawn) | 0.375
22 | Cc1cc(-c2cnc(N3CCNC(=O)C3)nc2-c2sccc2C)on1 | 0.301
23 | COCCNC(=O)Cn1c(-c2ccc(Cl)cc2)nc(C)c(CCO)c1=O | 2.29

Row | Structure (SMILES) | INHIBITION [%]
24 | O=C1CCC[C@]2(CN(S(=O)(=O)N3CCOCC3)C[C@H]2c2cccnc2)N1 | 41.5
25 | CNC(=O)[C@@H]1CC[C@@H]2[C@@H](CCN2Cc2cn(C)c3ccccc23)O1 | -20.1
26 | CC(C)Oc1ccc(Cl)c(C(=O)N2CCN(CCO)CC2)n1 | 33.3
27 | CN(CC(=O)Nc1ccc(Br)cn1)C(=O)C(C)(C)C | -17.6
28 | Nc1nc(CCC(=O)N2CCOC(CC3CCCCC3)C2)cs1 (stereo not drawn) | 85.1
29 | CC(C)CCNc1nc(C(=O)NC2CC2)cs1 | -30
30 | CCn1cc(NC(=O)NCC(O)c2ccccc2)cn1 (stereo not drawn) | -30.4
31 | COc1ccc(N2CCC(N3C[C@H](NC(C)=O)[C@@H](C(C)C)C3)CC2)cc1 | 33
32 | CN(C)CC(=O)N1CCN(CC(O)c2ccc(F)cc2)CC1 (stereo not drawn) | -11.4
33 | CNC(=O)C1(CCCc2ccncc2)CCN1 (stereo not drawn) | -4.82
34 | COCC1c2c(cnn2C)CCN1C(=O)c1cscn1 (stereo not drawn) | 56.6
35 | CCN(C(=O)c1nc2c(s1)CCCN2S(C)(=O)=O)C(C)C | 4.68
36 | FC(F)(F)c1nc(NC2CCc3ncnn3C2)c2ccccc2n1 (stereo not drawn) | 2.25
37 | COc1ccc(CNC(=O)NCC(=O)NC2CC2)c(C(F)(F)F)c1 | 26.6
38 | NC(=O)CS(=O)(=O)Cc1cc(Cl)c2c(c1)OCCCO2 | -125
39 | O=C(c1cccc(F)c1)N1CCC2(CC1)CC(N1CCOCC1)C2 | 1.34
40 | NS(=O)(=O)CCNC(=O)c1cc2ccccc2nc1N1CCCC1 | 2.91
41 | CC(C)N1CCC(Cc2cc(-c3cccc(C(=O)O)c3)ncn2)CC1 | 23.4
42 | CN(C)Cc1cnc(C2CCN(C(=O)c3cccc(Cl)c3)C2)[nH]1 (stereo not drawn) | 12.375
43 | Nc1ncc(-c2cccc(NC(=O)[C@@H]3CCCCN3)c2)cn1 | 14.5
44 | COc1ccc(C(C)NCc2cnnn2C)cc1F (stereo not drawn) | 36.6
45 | CN(C)c1nccnc1C1CCN(C(=O)C2(C)CCCCN2C)CC1 (stereo not drawn) | 28.6
46 | Cc1cc(Nc2ncccn2)nc(C2CCCN(CCO)C2)n1 (stereo not drawn) | -3.94

Row | Structure (SMILES) | INHIBITION [%]
47 | C[C@@H]1CN(C2(C(=O)N3CCOCC3)Cc3ccccc3C2)C[C@H](C)O1 | 21
48 | Cc1ccc2c(c1)C(=O)NCC1(CCN(C(=O)c3ccnn3C)CC1)O2 | 8.72
49 | CN(C)CCO[C@H]1CN(Cc2ccoc2)[C@@H]2COC[C@H]12 | 3.25
50 | N#Cc1ccc(CNCCn2cccn2)c(F)c1 | 20.74
51 | CCO[C@@H]1CC[C@H]2[C@H]1OCCN2CC1CCC1 | 54.7
52 | CN(C)[C@@H]1CO[C@H](CNC(=O)c2ccccc2)[C@H]1O | 53
53 | Cc1cc(C(=O)N2CCS(=O)(=O)CC2)c(C)o1 | -9.21
54 | CCN1CCn2c(C)cnc2C12CCN(C(=O)c1ccco1)CC2 | 3.81
55 | CC(C)(CN1CCC2(CCCNC2)C1)N1CCOCC1 (stereo not drawn) | -41.8
56 | CN1CCO[C@@H]2CN(C(=O)c3ccc4[nH]ccc4c3)CC[C@@H]2C1 | 43
57 | CC(C)[C@H]1CN(Cc2ccccc2C#N)C[C@@H]1NC(=O)C1CCOCC1 | 45.9
58 | Cc1ccc(CN2CC[C@H]3OCC[C@@]3(C(=O)N3CCCO3)C2)s1 | 23.3
59 | CNC(=O)N1CCc2nc(C(=O)NCc3cccc(OC)c3)sc2CC1 | 70.7
60 | CN(Cc1ccncc1)C1CC2(CCN(C(=O)c3ccnnc3)CC2)C1 | -5.63
61 | CCCS(=O)(=O)NCCn1ccc(-c2cccs2)n1 | 34.6
62 | Cc1cnn(CC2CCCN2C(=O)CCc2c(C)nc(C)[nH]c2=O)c1 (stereo not drawn) | -37.7
63 | CN(C)c1ccc(CN(CCCn2ccnc2)Cc2c[nH]cn2)cc1 | 80.2
64 | O=C(CN1CCCC(O)C1)NC(=O)NCc1cccs1 (stereo not drawn) | 43.4
65 | O=C(NC1CC1)c1cc(NC(=O)N2CCOCC2)ccc1Cl | 68.3
66 | Cc1ccc(N2CC[C@@H]3[C@@H]2CCN3C(=O)Cc2ccccc2)nn1 | 69.3
67 | COCCC(=O)NCC1CCC(C(c2ccccn2)N(C)C)CC1 (stereo not drawn) | 3.48
68 | CN(C)S(=O)(=O)N1CCN(c2ccnc(N3CCCCC3)n2)CC1 | 43.1
